Screens deposited in PubChem BioAssay by The Scripps Research Institute Molecular Screening Center.
GPR151 activ = activators of human GPR151, primary screen, cell-based, PathHunter beta-arrestin, luminescence. G-protein coupled receptor 151 (Homo sapiens), Q8TDV0. PathHunter beta-arrestin GPR151 cells. activation, % at 11.2 µM. 1% of 650,000 active; in the data active = activation above about 4.9%
Target sequence (Q8TDV0 whole entry, looked up): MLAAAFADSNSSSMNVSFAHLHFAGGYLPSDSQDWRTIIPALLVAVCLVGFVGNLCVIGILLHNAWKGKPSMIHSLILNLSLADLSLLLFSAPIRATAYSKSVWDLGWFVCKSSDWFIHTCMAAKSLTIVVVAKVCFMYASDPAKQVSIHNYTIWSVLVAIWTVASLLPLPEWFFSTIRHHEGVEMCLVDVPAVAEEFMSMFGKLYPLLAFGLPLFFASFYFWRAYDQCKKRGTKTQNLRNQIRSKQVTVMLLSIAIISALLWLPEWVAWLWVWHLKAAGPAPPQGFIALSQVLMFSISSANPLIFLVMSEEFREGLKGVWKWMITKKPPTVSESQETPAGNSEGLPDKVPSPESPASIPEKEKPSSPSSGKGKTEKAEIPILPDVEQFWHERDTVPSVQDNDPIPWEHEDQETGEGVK
FBW7 act = FBW7 E3 ligase activators, primary screen, biochemical, AlphaScreen, human; F-box/WD repeat-containing protein 7 (Homo sapiens), Q969H0; AlphaScreen FBW7–phospho-cyclin E peptide binding, activator screen; normalized activity (activation), % at 26.1 µM; 0.13% of 650,000 active; in the data active = normalized activity above about 1.9%;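 note: purified mutant Fbw7 with reduced substrate affinity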
TEAD-YAP inh = TEAD-YAP interaction inhibition, primary screen, TEAD-YAP interaction inhibitor project, luminescence, HEK-TIYL cells | 1.4% of 640,000 active | inhibition, % at 9.12 µM | TEAD-Gal4/YAP UAS-luciferase luminescence | AID 1259422, 2018; in the data active = inhibition above about 32%
MITF inh = MITF inhibitors, primary screen, biochemical, AlphaScreen, human. 0.91% of 650,000 active. AID 1259374, 2018. Microphthalmia-associated transcription factor (Homo sapiens), O75030. AlphaScreen MITF homodimerization, bead proximity signal. inhibition, % at 2.6 µM; in the data active = inhibition above about 50%
A number is an active result; - = inactive; ! = not active in a repeat. In the library only some 3.5% were active in any assay of this set; here they are far more common.

SMILES	GPR151 activ	FBW7 act	TEAD-YAP inh	MITF inh
Cc1ccc(C)c(NC(=O)C(C)N2Cc3ccccc3C2=O)c1 (stereo not given)	-	-	-	-
CCC(=O)NC(c1ccc(C)cc1)c1ccc2cccnc2c1O (stereo not given)	-	-	88	-
Cc1c(C(=O)OCCOC(C)C)[nH]c2c1C(=O)CC(c1ccccc1)C2 (stereo not given)	-	-	48	-
CSc1ccc(S(=O)(=O)NCCc2ccc(Cl)cc2)cc1	-	-	-	-
COc1ccc(C(=O)[C@@H]2[C@@H](c3cccc(Br)c3)C(C#N)(C#N)[C@H]3C=Cc4ccccc4N23)cc1	-	-	64	-
CCOC(=O)C1C(=O)C=C(c2cccc(OC)c2)CC1c1ccccc1C (stereo not given)	-	-	-	-
Cc1ccc(-c2cn(-c3ccccc3)c(SCC(=O)Nc3ccccc3C)n2)cc1	-	-	-	-
COC1CCCN(C(=O)C2CCCN2c2nc(C)c3ccccc3n2)C1 (stereo not given)	-	-	-	-
CCCn1cc(CN2CCN(Cc3ccc(C)cc3)C(CCO)C2)c(C)n1 (stereo not given)	-	-	-	-
CC(C)(C)NC(=O)Cn1c(SCC(N)=O)nc2ccccc21	-	2.0	-	-
O=C(COC(=O)c1ccc2c(c1)C(=O)N(c1cccc(Cl)c1)C2=O)c1ccc([N+](=O)[O-])cc1	-	-	-	-
C=CCOc1ccc(C(=O)Nc2ccc(S(=O)(=O)N3CC(C)OC(C)C3)cc2)cc1 (stereo not given)	-	-	39.2	-
CCc1ccc(C2=CC(c3ccc(Cl)cc3)n3nnnc3N2)cc1 (stereo not given)	-	-	-	-
COc1cc(OC)c(C2C(C#N)=C(N)Oc3n[nH]c(-c4ccc5c(c4)OCO5)c32)cc1OC (stereo not given)	-	-	-	-
O=C1c2cccc([N+](=O)[O-])c2C(=O)N1c1ccc(Oc2cccc3ccccc23)cc1	-	-	73.7	-
O=c1cc(-c2ccccc2)oc2cc(O)c(O)cc12	-	-	70	-
O=C(NC1CCCCC1)c1ccccc1I	-	-	-	-
CCNc1nc(NCC)nc(N/N=C/c2ccc(OC)c(OCc3ccccc3)c2)n1	-	-	-	-
CCOCCCNC(=O)c1cc(Nc2ccc(CC)cc2)nc2ccccc12	-	-	-	-
COc1cc(-c2nc(Nc3ccccc3F)c3ccccc3n2)cc(OC)c1OC	-	-	32	-
Cc1ccccc1N=c1oc2ccccc2cc1-c1nc2ccccc2[nH]1	-	-	43	-
CCCc1ccc(Oc2c(C(F)(F)F)oc3cc(O)ccc3c2=O)cc1	-	-	65	-
c1cncc(Nc2nc(Nc3ccc(N4CCOCC4)cc3)c3ncn(C4CCCCC4)c3n2)c1	-	-	37	-
Cc1cccc(-n2ncc3c(N4CCCC(C)C4)ncnc32)c1 (stereo not given)	-	-	96	-
COc1ccc(NC(=O)COc2c(C)ccc(C)c2C)cc1	-	-	45.8	-
SMILES	GPR151 activ	FBW7 act	TEAD-YAP inh	MITF inh
N#C/C(=C\c1c(Oc2ccccc2)nc2ccccn2c1=O)C(=O)N1CCOCC1	-	-	-	-
Cc1ccc(N2C(=O)CC(c3ccccc3)C3=C2CC(C)(C)CC3=O)cc1 (stereo not given)	-	-	-	-
CCOc1ccc(/C=C/c2c([N+](=O)[O-])c(=O)n(C)c(=O)n2C)cc1	-	-	-	-
CC(=O)Nc1ccc(Nc2nc(Nc3nccc4ccccc34)nc3c2ncn3C(C)C)cc1	-	-	45	-
CN1CCC(N(CCN2CCOCC2)C(=O)CSCC(=O)O)CC1	-	-	-	-
O=C(CN1CCC(N2CCCCC2)CC1)N(c1ccccc1)c1ccc(O)cc1	-	-	-	-
CCOC(=O)c1c(NC(=O)/C=C/C(=O)O)sc2c1CCCCCC2	-	-	35.3	-
c1ccc(-n2cnc3c(NCc4nc5ccccc5[nH]4)nc(-c4ccc(N5CCOCC5)nc4)nc32)cc1	-	-	44.3	-
COc1cc(Nc2nc3c(Nc4ccccc4)ncnc3n2C(C)C)cc(OC)c1OC	-	-	38.1	-
CC(C)n1cnc2c(Nc3ccc4c(c3)OCO4)nc(Nc3ccc(-n4ccnc4)cc3)nc21	-	-	39	-
CCOc1ccccc1NC(=O)c1ccccc1NS(C)(=O)=O	-	-	-	-
COc1ccc(CN=Cc2c(CSc3ccc(C)cc3)[nH]n(-c3nc4ccccc4s3)c2=O)cc1	-	-	-	-
COC(CNc1cc(-c2ccccc2)nc(-c2ccccn2)n1)OC	-	-	48	-
Brc1cccc(/C=N/Nc2ncnc3nc[nH]c23)c1	-	-	57.2	-
O=C(Nc1ccc(-c2ccc(N3CCCCC3)nn2)cc1)c1cccs1	-	7.4	-	-
CC(=O)C1=C(O)C(=O)N(CCNCCO)C1c1ccc(Cl)cc1 (stereo not given)	-	-	-	-
c1ccc2[nH]c(CNc3nc(N4CCOCC4)nc4c3ncn4-c3ccsc3)nc2c1	-	-	88	-
c1cc(N2CCOCC2)ccc1Nc1nc(Nc2ccc(N3CCOCC3)cc2)c2ncn(C3CCCCC3)c2n1	-	-	-	52
COC(=O)c1ccc(Oc2c(C(F)(F)F)oc3cc(O)ccc3c2=O)cc1	-	-	-	-
CCCC(=O)Nc1n[nH]c2nc(C)cc(C)c12	-	-	-	-
COc1cc(-c2cnc3c(NC4CCC(O)CC4)nccn23)cc(OC)c1OC (stereo not given)	-	-	-	-
Nc1ccc(-c2nc3ccc(O)cc3[nH]2)cc1	-	-	77	-
Cc1cc(=O)[nH]c(SCc2cn3ccccc3n2)n1	-	-	-	-
CCOC(=O)C1=C(C)NC2=C(C(=O)CC(c3cccs3)C2)C1c1ccc(F)cc1 (stereo not given)	-	-	70	-
O=C(NCc1cccc(C(F)(F)F)c1)c1cnc(Nc2nccc3ccccc23)s1	-	-	-	-
SMILES	GPR151 activ	FBW7 act	TEAD-YAP inh	MITF inh
O=C(O)c1cc(N/N=C/c2cccnc2)ccc1Cl	-	-	-	-
CCCC1(C(=O)OC)NC(c2ccc(Cl)cc2)C2C(=O)N(C)C(=O)C21 (stereo not given)	-	-	-	-
Cc1ccc(O)c(/C=N/NC(=O)c2ccccc2)c1	-	-	59	-
COc1ccccc1Cn1c(SCc2cccc([N+](=O)[O-])c2)nc2cc(C(=O)N3CCC4(CC3)OCCO4)ccc2c1=O	-	-	-	-
Cc1nc(C)n(-c2ccc(Nc3cc(-c4nn(-c5ccc(N(C)C)cc5)cc4-c4ccccc4)ccn3)cc2)n1	-	-	-	-
CN(Cc1ccccc1)C(=O)C(Cc1ccccc1)NS(=O)(=O)c1cccs1 (stereo not given)	-	-	36	-
Cc1cnc(CNc2cc(-c3ccccc3F)nc(-c3cccnc3)n2)nc1	-	-	43	-
O=C(CNCCCO)Nc1ccccc1N1CCCCCC1	-	-	-	-
